# Assays:
# Assay in all cases: DAPPL (digital affinity profiling via proximity ligation, sequencing); 10 mM Tris-HCl pH 7.5, 50 mM NaCl, 1 mM DTT, 4% glycerol, room temperature, 30 min; GST-TFs on glutathione beads, 16-mer random dsDNA library, 0.1% formaldehyde crosslink after washing; high values mean tight binding
# FEV = target: T1, FEV (Homo sapiens, UniProt Q99581 1-238); details: protein: recombinant; tags: N-terminal GST; dsDNA, one strand shown
# T1 sequence: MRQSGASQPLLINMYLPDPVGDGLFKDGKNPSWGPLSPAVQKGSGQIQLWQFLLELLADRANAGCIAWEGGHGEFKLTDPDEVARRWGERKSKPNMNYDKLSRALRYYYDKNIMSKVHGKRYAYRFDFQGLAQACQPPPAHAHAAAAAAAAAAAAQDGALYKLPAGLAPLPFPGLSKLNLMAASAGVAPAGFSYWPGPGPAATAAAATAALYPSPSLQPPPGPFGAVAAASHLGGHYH
# Method in brief: (§1)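 GST fusions of human transcription factors were expressed in yeast and captured with glutathione beads. Once given DNA barcodes and pooled alongside a tag-only sample, they were incubated for 30 min at room temperature with 200 nmole of a random double-stranded 16-mer DNA library in Tris/NaCl/DTT/glycerol buffer, then washed, crosslinked (0.1% formaldehyde), proximity-ligated, PCR-amplified and sequenced on an Illumina NextSeq500. The binding signal of each hexamer is its read frequency for a factor divided by its frequency for the tag-only sample.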
# ETV5 = ETV5 (Homo sapiens, UniProt P41161 1-510); details: protein: recombinant; tags: N-terminal GST; dsDNA, one strand shown
# Sequence of ETV5 (P41161 whole entry): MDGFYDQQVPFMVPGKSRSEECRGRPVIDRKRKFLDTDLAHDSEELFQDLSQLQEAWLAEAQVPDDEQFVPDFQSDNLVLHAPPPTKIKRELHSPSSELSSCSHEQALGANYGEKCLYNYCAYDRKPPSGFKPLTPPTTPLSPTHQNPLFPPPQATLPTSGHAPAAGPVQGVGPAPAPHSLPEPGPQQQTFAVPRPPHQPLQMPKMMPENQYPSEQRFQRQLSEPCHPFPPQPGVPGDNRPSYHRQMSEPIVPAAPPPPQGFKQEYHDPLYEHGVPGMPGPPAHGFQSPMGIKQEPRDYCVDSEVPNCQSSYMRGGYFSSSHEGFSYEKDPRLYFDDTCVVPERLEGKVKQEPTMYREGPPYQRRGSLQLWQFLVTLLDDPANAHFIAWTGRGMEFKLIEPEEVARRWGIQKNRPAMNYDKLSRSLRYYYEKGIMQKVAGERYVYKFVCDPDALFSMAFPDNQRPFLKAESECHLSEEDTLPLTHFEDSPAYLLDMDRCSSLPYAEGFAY
# Method in brief: as §1
# HSF1 = HSF1 (Homo sapiens, UniProt Q00613 1-529); details: protein: recombinant; tags: N-terminal GST; chain copies: 3; dsDNA, one strand shown
# Sequence of HSF1 (Q00613 whole entry): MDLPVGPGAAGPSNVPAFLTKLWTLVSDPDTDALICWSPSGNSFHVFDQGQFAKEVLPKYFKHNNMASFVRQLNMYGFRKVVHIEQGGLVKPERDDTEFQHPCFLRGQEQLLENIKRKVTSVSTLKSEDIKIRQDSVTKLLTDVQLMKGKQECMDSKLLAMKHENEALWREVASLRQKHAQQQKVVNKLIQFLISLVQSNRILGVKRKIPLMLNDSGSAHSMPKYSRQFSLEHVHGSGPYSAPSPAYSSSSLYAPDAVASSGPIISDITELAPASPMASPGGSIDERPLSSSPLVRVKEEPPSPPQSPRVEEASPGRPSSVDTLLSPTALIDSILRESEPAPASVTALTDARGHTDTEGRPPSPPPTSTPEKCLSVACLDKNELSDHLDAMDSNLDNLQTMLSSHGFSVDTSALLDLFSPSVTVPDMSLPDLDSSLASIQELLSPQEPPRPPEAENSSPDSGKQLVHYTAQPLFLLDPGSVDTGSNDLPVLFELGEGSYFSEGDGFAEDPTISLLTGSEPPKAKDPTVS
# Method in brief: as §1
# SPIC = target: T2, SPIC (Homo sapiens, UniProt Q8N5J4 1-248); details: protein: recombinant; tags: N-terminal GST; dsDNA, one strand shown
# T2 sequence: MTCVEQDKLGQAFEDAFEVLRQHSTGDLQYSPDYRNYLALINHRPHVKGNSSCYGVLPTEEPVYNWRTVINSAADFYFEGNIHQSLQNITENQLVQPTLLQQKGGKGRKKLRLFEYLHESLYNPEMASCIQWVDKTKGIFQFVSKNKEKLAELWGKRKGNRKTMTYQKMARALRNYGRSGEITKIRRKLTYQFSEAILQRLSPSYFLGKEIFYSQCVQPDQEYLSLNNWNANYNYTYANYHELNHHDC
# Method in brief: as §1
# ELF4 = ELF4 (Homo sapiens, UniProt Q99607 1-663); details: protein: recombinant; tags: N-terminal GST; dsDNA, one strand shown
# Sequence of ELF4 (Q99607 whole entry): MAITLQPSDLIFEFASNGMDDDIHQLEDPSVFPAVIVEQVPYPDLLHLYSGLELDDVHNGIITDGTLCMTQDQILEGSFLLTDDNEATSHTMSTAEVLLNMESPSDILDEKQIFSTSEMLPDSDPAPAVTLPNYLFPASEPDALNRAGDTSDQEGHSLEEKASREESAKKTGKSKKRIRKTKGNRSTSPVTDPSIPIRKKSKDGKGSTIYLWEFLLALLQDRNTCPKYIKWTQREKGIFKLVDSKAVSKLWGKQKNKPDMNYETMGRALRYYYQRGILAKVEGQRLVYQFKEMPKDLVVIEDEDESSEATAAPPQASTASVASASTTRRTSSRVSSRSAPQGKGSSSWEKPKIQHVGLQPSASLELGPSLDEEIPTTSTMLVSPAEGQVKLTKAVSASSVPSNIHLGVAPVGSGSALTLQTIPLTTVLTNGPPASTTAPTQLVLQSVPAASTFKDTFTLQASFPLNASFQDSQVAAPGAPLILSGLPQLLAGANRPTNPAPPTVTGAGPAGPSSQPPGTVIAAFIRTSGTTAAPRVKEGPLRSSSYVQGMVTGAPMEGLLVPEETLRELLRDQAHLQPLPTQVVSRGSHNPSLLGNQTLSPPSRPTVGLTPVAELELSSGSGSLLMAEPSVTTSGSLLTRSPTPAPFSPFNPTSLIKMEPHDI
# Method in brief: as §1
# ELK4 = target: T3, ELK4 (Homo sapiens, UniProt P28324-2 1-405); details: protein: recombinant; tags: N-terminal GST; dsDNA, one strand shown
# T3 sequence: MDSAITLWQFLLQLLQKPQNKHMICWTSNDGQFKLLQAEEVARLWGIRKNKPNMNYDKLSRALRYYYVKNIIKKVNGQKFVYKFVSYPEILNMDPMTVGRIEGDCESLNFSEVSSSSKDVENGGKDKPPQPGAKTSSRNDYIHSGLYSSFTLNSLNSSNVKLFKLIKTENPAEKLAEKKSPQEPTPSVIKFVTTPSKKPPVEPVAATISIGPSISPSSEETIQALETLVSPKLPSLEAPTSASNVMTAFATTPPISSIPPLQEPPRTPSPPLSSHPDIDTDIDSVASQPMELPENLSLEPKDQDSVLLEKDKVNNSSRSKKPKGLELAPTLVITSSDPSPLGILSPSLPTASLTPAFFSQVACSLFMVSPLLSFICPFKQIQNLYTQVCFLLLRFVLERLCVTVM
# Method in brief: as §1
# ETV2 = target: T4, ETV2 (Homo sapiens, UniProt O00321 1-342); details: protein: recombinant; tags: N-terminal GST; dsDNA, one strand shown
# T4 sequence: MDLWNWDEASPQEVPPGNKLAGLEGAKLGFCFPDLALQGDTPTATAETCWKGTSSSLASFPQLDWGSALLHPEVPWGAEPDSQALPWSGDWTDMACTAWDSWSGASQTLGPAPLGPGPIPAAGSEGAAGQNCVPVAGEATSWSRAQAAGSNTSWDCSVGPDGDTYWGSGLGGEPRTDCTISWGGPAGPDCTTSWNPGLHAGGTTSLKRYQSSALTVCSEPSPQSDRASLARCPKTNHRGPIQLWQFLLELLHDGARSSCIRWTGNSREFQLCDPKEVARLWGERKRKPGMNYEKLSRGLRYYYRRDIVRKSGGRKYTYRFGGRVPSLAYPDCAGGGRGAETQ
# Method in brief: as §1
# ELF3 = target: T5, ELF3 (Homo sapiens, UniProt P78545 1-371); details: protein: recombinant; tags: N-terminal GST; dsDNA, one strand shown
# T5 sequence: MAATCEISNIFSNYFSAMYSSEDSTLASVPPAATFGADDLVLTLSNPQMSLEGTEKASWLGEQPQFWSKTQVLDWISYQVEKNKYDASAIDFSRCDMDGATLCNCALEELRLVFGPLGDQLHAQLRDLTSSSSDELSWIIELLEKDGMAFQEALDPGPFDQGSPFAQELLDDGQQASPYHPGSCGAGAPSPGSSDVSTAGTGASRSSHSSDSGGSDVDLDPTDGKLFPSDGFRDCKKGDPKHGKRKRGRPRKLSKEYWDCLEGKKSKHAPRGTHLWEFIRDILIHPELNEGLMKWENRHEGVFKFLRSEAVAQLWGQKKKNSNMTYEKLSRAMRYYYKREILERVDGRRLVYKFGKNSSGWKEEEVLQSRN
# Method in brief: as §1
# CRX = CRX (Homo sapiens, UniProt O43186 1-299); details: protein: recombinant; tags: N-terminal GST; dsDNA, one strand shown
# Sequence of CRX (O43186 whole entry): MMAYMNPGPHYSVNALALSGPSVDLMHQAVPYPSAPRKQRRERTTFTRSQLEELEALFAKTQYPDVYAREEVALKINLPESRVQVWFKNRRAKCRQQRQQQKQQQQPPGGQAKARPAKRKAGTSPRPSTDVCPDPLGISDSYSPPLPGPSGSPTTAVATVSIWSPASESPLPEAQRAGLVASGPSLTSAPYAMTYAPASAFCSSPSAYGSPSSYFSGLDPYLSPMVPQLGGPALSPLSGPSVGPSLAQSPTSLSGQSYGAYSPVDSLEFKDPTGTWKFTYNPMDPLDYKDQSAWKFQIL
# Method in brief: as §1
# ETV1 = ETV1 (Homo sapiens, UniProt P50549 1-477); details: protein: recombinant; tags: N-terminal GST; dsDNA, one strand shown
# Sequence of ETV1 (P50549 whole entry): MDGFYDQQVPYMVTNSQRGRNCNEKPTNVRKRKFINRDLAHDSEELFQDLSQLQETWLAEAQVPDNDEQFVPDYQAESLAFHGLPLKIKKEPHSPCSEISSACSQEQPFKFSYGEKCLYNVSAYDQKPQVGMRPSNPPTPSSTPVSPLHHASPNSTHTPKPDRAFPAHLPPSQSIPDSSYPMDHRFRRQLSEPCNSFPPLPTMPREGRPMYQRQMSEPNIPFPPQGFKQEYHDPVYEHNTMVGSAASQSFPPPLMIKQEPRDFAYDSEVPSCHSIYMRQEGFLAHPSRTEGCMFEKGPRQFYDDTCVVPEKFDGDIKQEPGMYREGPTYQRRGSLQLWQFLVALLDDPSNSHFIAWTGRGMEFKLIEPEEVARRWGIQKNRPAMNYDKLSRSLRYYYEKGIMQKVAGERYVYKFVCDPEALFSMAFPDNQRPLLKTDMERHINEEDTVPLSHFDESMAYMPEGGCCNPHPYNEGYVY
# Method in brief: as §1
sequence,measurement,setting,value
CTATCC,binding signal,FEV,"1.39 fold enrichment (6-mer frequency, TF over GST control)"
same,binding signal,ETV5,"1.49 fold enrichment (6-mer frequency, TF over GST control)"
same,binding signal,HSF1,"1.25 fold enrichment (6-mer frequency, TF over GST control)"
same,binding signal,SPIC,"1.36 fold enrichment (6-mer frequency, TF over GST control)"
same,binding signal,ELF4,"1.34 fold enrichment (6-mer frequency, TF over GST control)"
same,binding signal,ELK4,"1.56 fold enrichment (6-mer frequency, TF over GST control)"
same,binding signal,ETV2,"1.49 fold enrichment (6-mer frequency, TF over GST control)"
same,binding signal,ELF3,"1.31 fold enrichment (6-mer frequency, TF over GST control)"
same,binding signal,CRX,"1.31 fold enrichment (6-mer frequency, TF over GST control)"
same,binding signal,ETV1,"1.36 fold enrichment (6-mer frequency, TF over GST control)"
